# KB-V1 MDR tox – kills drug-selected multidrug resistant KB-V1 cells | KB-V1 MDR cells viability, CellTiter-Glo, 72 h | Potency, µM (top dose mostly 46.1 µM), most hits filed as cytotoxic | AID 1347076 | actives 3.4% (n = 400,000); also: nearly all actives have a fitted effect of over 60% in size
#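 In this primary screen, KB-V1 cells overexpressing P-gp are incubated with library compounds (lowest to highest concentration) for 72 h at 37 degrees C before a luminescent ATP viability read.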
# MCF10A rereplic – inducers of DNA re-replication in MCF 10A breast cells; MCF 10A DNA re-replication, Hoechst nuclear intensity, 48 h; Potency, µM (highest dose often 46.1 µM), most hits filed as activators; actives 2.9% (n = 350,000); AID 624296; also: nearly all actives have a fitted effect of over 50% in size
# SW480 rerep – inducers of DNA re-replication in SW480 colon cancer cells | SW480 DNA re-replication, Hoechst DNA content imaging, 48 h | Potency, µM (series often up to 46.1 µM), actives largely listed as activators | actives 1.8% (n = 340,000); also: nearly all actives have a fitted effect of over 55% in size
#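 Readout is total intensity of Hoechst-stained nuclei, excited at 405 nm and collected at 500-530 nm. Compound treatment lasted 48 hr at 37 C in 5% CO2 before staining.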
# RGS4 inhibitor – human RGS4 inhibition; Potency, µM (titrated, usually from 114 µM), most hits filed as inhibitors; actives 0.039% (n = 390,000); P49798; Transcreener GDP fluorescence polarization, RGS4-accelerated GTP hydrolysis; also: nearly all actives have a fitted effect of over 75% in size
# Target sequence (P49798 whole entry, looked up): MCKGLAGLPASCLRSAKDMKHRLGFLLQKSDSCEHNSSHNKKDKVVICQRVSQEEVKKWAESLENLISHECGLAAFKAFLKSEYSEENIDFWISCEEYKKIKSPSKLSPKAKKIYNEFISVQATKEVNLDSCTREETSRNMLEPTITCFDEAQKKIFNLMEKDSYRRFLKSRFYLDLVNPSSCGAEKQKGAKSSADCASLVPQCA
#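 MLSMR compounds (23 nl, pin-transferred) preincubated 10 min at room temperature with a 500nM (2x) first reagent, then RGS4 at 900nM (2x) plus Transcreener GDP mix added; fluorescence polarization (620/688 nm) read before and after 90 min at 30 °C.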
# KB-3-1 cytotox – kills parental KB-3-1 adenocarcinoma cells | actives 1.4% (n = 400,000) | Potency, µM (series often up to 46.1 µM), actives largely listed as cytotoxic | AID 1347075 | KB-3-1 viability, CellTiter-Glo ATP luminescence, 72 h; also: nearly all actives have a fitted effect of over 60% in size
#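 Screening of KB-3-1 cells (DMEM, 10% FBS, phenol-red free) ran from lowest to highest compound concentration; after 72 h at 37 °C viability was read luminescently and curves fitted.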
# PTAP TSG101 blk – blocks PTAP/TSG101 interaction to inhibit HIV-1 budding. Q99816. Fluorescence polarization, FITC-PTAP peptide / Tsg101 binding. Potency, µM (top dose mostly 115 µM), actives largely listed as inhibitors. 340,000 tested, under 10 active. AID 493005; active = well fitted inhibition curve with a large enough effect in the main read-out, with a control signal flat, not every such curve was filed as active; inconclusive = small, poorly fitted or top-dose-only effect, or effect the other way, or a change in a side signal; inactive = no such curve, though single readings can be large or run the other way
# Target sequence (Q99816 whole entry, looked up): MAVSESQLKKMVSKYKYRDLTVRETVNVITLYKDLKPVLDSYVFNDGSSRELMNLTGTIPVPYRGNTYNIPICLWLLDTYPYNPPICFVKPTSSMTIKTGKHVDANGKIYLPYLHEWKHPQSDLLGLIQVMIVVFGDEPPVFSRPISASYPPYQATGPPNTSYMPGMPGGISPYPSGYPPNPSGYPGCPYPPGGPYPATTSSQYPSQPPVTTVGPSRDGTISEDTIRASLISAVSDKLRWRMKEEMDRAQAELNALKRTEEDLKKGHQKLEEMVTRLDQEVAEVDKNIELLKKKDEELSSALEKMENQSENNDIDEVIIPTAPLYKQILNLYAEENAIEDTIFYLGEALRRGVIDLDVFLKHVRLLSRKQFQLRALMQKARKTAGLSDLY
#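 FP read-out: FITC-PTAP peptide, 50 nM final, binding Tsg101 binding domain, 10 uM final; 20 min, r.t.; 10 mM HEPES pH 7.5, 0.15 M NaCl, 0.01% Tween 20, 3 mM EDTA, 0.1 mM TCEP.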
# Hits are given with their value; - = inactive; ? = inconclusive; . = not tested or not shown; [ ] = dose if it differs, or a comment. Compounds with a hit are over-represented: about 6.6% of the library has one in this group of screens. Unless noted, calls follow the shape of the dose curve; as a rule, active = well fitted curve in the direction sought with a large enough effect; inconclusive = small, poorly fitted or top-dose-only effect, or another doubt; inactive = no such curve, though single readings can be large; an effect the other way counts as inactive or inconclusive.
SMILES,KB-V1 MDR tox,MCF10A rereplic,SW480 rerep,RGS4 inhibitor,KB-3-1 cytotox,PTAP TSG101 blk
O=C(CCl)N(c1ccc(Cl)cc1)c1c[nH]c2ccccc12,18µM,2.6µM,21µM,-,?,-
CC(=NNC(=S)N1CCCCCC1)c1cccc2cccnc12,3.66µM,6.51µM,?,?,?,-
Cc1ccc(NC(=S)NNC(=O)Nc2ccccc2)cc1,-,-,-,-,-,-
COc1ccc(C(=O)/C=C/C(=O)N(Cc2ccc3c(c2)OCO3)C(C(=O)NC2CCCCC2)c2ccncc2)c(O)c1 (stereo not given),2.1µM,?,?,-,?,-
O=C(NC1CCCC1)C(c1ccc(F)cc1)N(Cc1ccc(F)cc1)C(=O)CCl (stereo not given),18µM,-,?,-,?,-
CC1(C)CC(=O)C2=C(C1)NC(SCC(=O)Nc1ccccc1)=C(C#N)C21CCCCC1,20.6µM,-,-,-,?,-
CCCC(=O)N1CCN(c2ccc(NC(=O)c3ccc(OCC)c([N+](=O)[O-])c3)cc2)CC1,12µM,-,-,-,-,-
CCOC(=O)CC(=O)CSc1ccc2nnc(-c3cccc(F)c3)n2n1,-,-,-,-,-,-
Cc1c(C)c2c(c(C)c1OC(=O)c1cccnc1)CC[C@@](C)(CCC[C@H](C)CCC[C@H](C)CCCC(C)C)O2,.,-,-,.,.,.
COc1ccc(-c2cc(C(F)F)n3ncc(C(=O)n4ccnc4C)c3n2)cc1,-,16µM,?,-,-,-
O=c1[nH]c(-c2ccccc2)nc2sc(-c3ccccc3)cc12,?,10.3µM,2.91µM,?,?,-
COc1ccc(S(=O)(=O)NCc2ccc3c(c2)CCN3C(=O)c2ccccc2)cc1OC,.,.,.,-,.,.
Cc1ccc(NC(=O)C2CCCN(c3ncnc4c3nc3n4CCCCC3)C2)cc1Cl (stereo not given),?,-,?,-,?,-
COC(=O)c1c(NC(NC(=O)c2ccccc2)(C(F)(F)F)C(F)(F)F)sc2c1CCN(C)C2,-,?,0.52µM,-,-,-
CCn1nc(NC(=O)C2CCCO2)c2cc3cccc(C)c3nc21 (stereo not given),-,?,18µM,-,-,-
Cn1cnnc1SCC(=O)Nc1ccc2nc(SCc3ccccc3F)sc2c1,20.6µM,-,-,-,-,-
Cc1ccc(C(=O)n2c3ccccc3c3ccccc32)cc1,8.2µM,?,20.6µM,-,10.3µM,-
CCOc1ccc(NC(=O)CN2C(=O)COc3ccc(S(=O)(=O)Nc4ccccc4)cc32)cc1,-,.,.,-,-,.
COc1cc2c(c(OC)c1OC)-c1ccc(OC)c(=O)cc1C(NC(=O)c1ccccc1)CC2 (stereo not given),?,?,0.021µM,-,0.0092µM,-
CCC(C(=O)NC1CCCC1)N(C(=O)Cn1nnc(-c2ccc(C)o2)n1)c1ccc(OC)cc1 (stereo not given),?,-,?,-,-,-
C=CCN1C(c2cccc(C(F)(F)F)c2)=CS/C1=C(/C#N)c1nnc(N2CCOCC2)n1-c1ccccc1,4.1µM,?,-,-,?,-
CCN(C(=O)COc1nc(C)cc(C)c1C#N)c1ccccc1,?,?,-,-,-,-
Cc1onc(-c2ccccc2Cl)c1C(=O)N1CCN(C/C=C/c2ccccc2)CC1,15µM,?,?,-,-,-
CCOC(=O)c1ccc(NC(=O)N2CCN(c3ccccn3)CC2)cc1,16.4µM,-,-,-,-,-
COc1ccc(NCc2nnc(SCC(=O)N3CCCc4ccccc43)o2)cc1,-,-,-,-,-,-
SMILES,KB-V1 MDR tox,MCF10A rereplic,SW480 rerep,RGS4 inhibitor,KB-3-1 cytotox,PTAP TSG101 blk
CN(C)c1ccc(/C=C/c2nc3ccccc3s2)cc1Cl,-,.,.,.,-,.
CSc1ccc(C2c3[nH]c4ccccc4c3CCN2C(=O)CCC2CCCC2)cc1 (stereo not given),.,.,.,-,.,.
OCC#CCSc1nnc(-c2ccccc2Br)o1,-,11.6µM,?,-,-,-
COc1ccc(CCn2c(=N)c(C(=O)NCCN3CCOCC3)cc3c(=O)n4cccc(C)c4nc32)cc1OC,-,?,16µM,-,-,-
CCN(CC)C(=O)CSc1nc2cc3c(cc2c(=O)n1CCCCCC(=O)NCc1ccc(OC)cc1)OCO3,?,18µM,-,-,-,-
NNC(=O)c1cc(-c2cccs2)nc2ccccc12,-,?,?,-,-,-
Nc1nc(N)c2c(ccc3c2ccn3Cc2cccc([N+](=O)[O-])c2)n1,1.8µM,.,.,.,0.58µM,.
O=[N+]([O-])c1ccc(-c2cnc(SCc3ccccc3Cl)[nH]2)cc1,?,?,-,-,?,-
Cc1nc(SCC(=O)Nc2ccc(F)cc2)c2oc3ccccc3c2n1,-,?,-,-,-,-
O=c1[nH]cnc2ccc([N+](=O)[O-])cc12,-,-,-,-[11.4 µM],-,-
COc1cc([N+](=O)[O-])cc(/C=N/NC(=O)C(C)Nc2cccc(C)c2)c1O (stereo not given),?,?,.,-,?,-
CCOC(=O)c1ccccc1S(=O)(=O)N1CCN(c2nc(-c3cccs3)nc3ccccc23)CC1,.,.,.,-,.,.
COC(CN(C(=O)CCl)C(C(=O)NC1CCCCC1)c1ccc(C)cc1)OC (stereo not given),?,-,5.8µM,-,?,-
O=c1[nH]c(=S)[nH]c(-c2ccccc2)c1Cc1c(O)ccc2ccccc12,.,.,.,2.1µM,.,.
Cc1ccnc(NC(=O)c2ccccc2NC(=O)c2ccc(Cl)cc2Cl)c1,3.3µM,6.5µM,4.6µM,-,5.8µM,-
Cc1cc(C)c2nc(SCC(=O)Nc3ccccc3N3CCOCC3)c(C#N)cc2c1,-,-,-,-,-,-
CC(SC(C)C(=O)NN=Cc1cccc(Cl)c1)C(=O)NN=Cc1cccc(Cl)c1 (stereo not given),?,4.11µM,9.2µM,-,?,-
Cc1nc(NCCCN2CCOCC2)c2oc3ccccc3c2n1,?,-,-,-,-,-
O=C1C2C3C=CC(C4CC34)C2C(=O)N1/N=C/c1ccc(-c2ccc([N+](=O)[O-])cc2)o1 (stereo not given),-,-,?,-,-,-
Cc1cccc(-n2c3nc(=O)[nH]c(=O)c-3cc3cc([N+](=O)[O-])ccc32)c1,16µM,?,?,-,?,-
Cc1ccc(N=C2NC(=O)/C(=C/c3cccn3C)S2)cc1,?,?,10µM,-,?,-
CCCCn1c(SCC(=O)N2c3ccccc3CCc3ccccc32)nc2c1c(=O)n(C)c(=O)n2C,?,-,-,-,-,-
CN(C)CCNc1nc2sc3c(c2c(=O)n1-c1ccccc1)CCCCC3,-,?,-,-,-,-
CCNC(=O)c1nn(-c2ccccc2C)nc1CO,.,.,.,-,.,.
COc1ccc(OC)c(/C=C/C(=O)N2CCN(S(=O)(=O)c3ccc(C)cc3C)CC2)c1,3.7µM,-,-,-,?,-

# High-throughput results (PubChem)
